From PubChem BioAssay AID1159580 (chemical genetic matrix, 2015)
Hit rate of the full screen: of about 5,500 compounds, about 2,000 (36%) were called active. Another 18% or so got no clear call; they are omitted. Cut-off read from the data, not from the text of the source: active = normalized growth mostly below about 0.91 (no sharp cut-off); inconclusive = no clear call, values can overlap the other calls; inactive = mostly above about 0.92. The list shows a part of the results.

Test: chemical genetic growth profiling, strain panel (AID 1159580);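 note: tested at 20 µM; growth read once vehicle control cultures reached saturation at 30 °C; 1 = growth at the plate median or of vehicle wells; lower values mean less growth of the strain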
Settings: growth OD

Measured: normalized growth

CC(=O)N[C@@H](CC(C)C)C(=O)O
inactive: S. cerevisiae deletion strains, locus YJR066W, strain TOR1, active compounds read low 1.02 | S. cerevisiae deletion strains, locus YJR075W, strain HOC1, active compounds read low 0.992 | S. cerevisiae deletion strains, locus YKL009W, strain mrt4, active compounds read low 0.962 | S. cerevisiae deletion strains, locus YKL068W, active compounds read low 0.977 | S. cerevisiae deletion strains, locus YKL085W, strain MDH1 (second series), active compounds read low 0.972 | S. cerevisiae deletion strains, locus YKL085W, strain MDH1, active compounds read low 0.972 | S. cerevisiae deletion strains, locus YKL160W, strain elf1, active compounds read low 0.977 | S. cerevisiae deletion strains, locus YKL190W, strain CNB1, active compounds read low 0.987 | S. cerevisiae deletion strains, locus YKR001C, strain vps1, active compounds read low 1 | S. cerevisiae deletion strains, locus YKR026C, strain gcn3, active compounds read low 0.979 | S. cerevisiae deletion strains, locus YKR091W, strain srl3, active compounds read low 1 | S. cerevisiae deletion strains, locus YLL001W, strain dnm1, active compounds read low 0.944 | S. cerevisiae deletion strains, locus YLL026W, active compounds read low 0.985 | S. cerevisiae deletion strains, locus YLL041C, strain sdh2, active compounds read low 0.995 | S. cerevisiae deletion strains, locus YLR027C, strain aat2, active compounds read low 0.992 | S. cerevisiae deletion strains, locus YLR039C, strain RIC1, active compounds read low 0.958 | S. cerevisiae deletion strains, locus YLR058C, strain SHM2, active compounds read low 0.989 | S. cerevisiae deletion strains, locus YLR102C, strain apc9, active compounds read low 0.988 | S. cerevisiae deletion strains, locus YLR113W, strain HOG1, active compounds read low 1.05 | S. cerevisiae deletion strains, locus YLR221C, strain rsa3, active compounds read low 1 | S. cerevisiae deletion strains, locus YLR258W, strain gsy2, active compounds read low 0.997 | S. cerevisiae deletion strains, locus YLR262C, strain YPT6 (second series), active compounds read low 0.983 | S. cerevisiae deletion strains, locus YLR262C, strain YPT6, active compounds read low 0.954 | S. cerevisiae deletion strains, locus YLR268W, strain sec22, active compounds read low 0.985 | S. cerevisiae deletion strains, locus YLR320W, strain mms22, active compounds read low 1.02 | S. cerevisiae deletion strains, locus YLR330W, strain CHS5, active compounds read low 0.972 | S. cerevisiae deletion strains, locus YLR342W, strain FKS1 (second series), active compounds read low 0.973 | S. cerevisiae deletion strains, locus YLR342W, strain FKS1, active compounds read low 0.984 | S. cerevisiae deletion strains, locus YLR357W, strain rsc2, active compounds read low 0.99 | S. cerevisiae deletion strains, locus YLR370C, strain arc18, active compounds read low 0.982 | S. cerevisiae deletion strains, locus YLR371W, strain rom2, active compounds read low 0.982 | S. cerevisiae deletion strains, locus YLR384C, strain iki3, active compounds read low 0.976 | S. cerevisiae deletion strains, locus YLR418C, strain cdc73, active compounds read low 0.978 | S. cerevisiae deletion strains, locus YML016C, strain PPZ1, active compounds read low 0.992 | S. cerevisiae deletion strains, locus YML032C, strain rad52, active compounds read low 1 | S. cerevisiae deletion strains, locus YML120C, strain ndi1, active compounds read low 0.976 | S. cerevisiae deletion strains, locus YML124C, strain tub3, active compounds read low 0.995 | S. cerevisiae deletion strains, locus YMR058W, strain fet3, active compounds read low 0.982 | S. cerevisiae deletion strains, locus YMR078C, strain ctf18, active compounds read low 0.984 | S. cerevisiae deletion strains, locus YMR125W, strain sto1, active compounds read low 0.994 | S. cerevisiae deletion strains, locus YMR129W, active compounds read low 0.998 | S. cerevisiae deletion strains, locus YMR205C, strain PFK2, active compounds read low 0.992 | S. cerevisiae deletion strains, locus YMR223W, strain ubp8, active compounds read low 0.968 | S. cerevisiae deletion strains, locus YMR231W, strain pep5, active compounds read low 0.991 | S. cerevisiae deletion strains, locus YMR263W, strain SAP30, active compounds read low 0.998 | S. cerevisiae deletion strains, locus YMR307W, strain GAS1, active compounds read low 0.982 | S. cerevisiae deletion strains, locus YNL067W, strain RPL9B, active compounds read low 1.03 | S. cerevisiae deletion strains, locus YNL071W, strain lat1, active compounds read low 1.01 | S. cerevisiae deletion strains, locus YNL183C, strain NPR1, active compounds read low 0.958 | S. cerevisiae deletion strains, locus YNL209W, strain ssb2, active compounds read low 0.99 | S. cerevisiae deletion strains, locus YNL233W, strain BNI4, active compounds read low 1.04 | S. cerevisiae deletion strains, locus YNL248C, strain rpa49, active compounds read low 0.989 | S. cerevisiae deletion strains, locus YNL250W, strain rad50, active compounds read low 0.96 | S. cerevisiae deletion strains, locus YNL271C, strain bni1, active compounds read low 0.979 | S. cerevisiae deletion strains, locus YNL298W, strain CLA4, active compounds read low 0.976 | S. cerevisiae deletion strains, locus YNL307C, strain MCK1, active compounds read low 0.991 | S. cerevisiae deletion strains, locus YNL322C, strain KRE1 (second series), active compounds read low 0.991 | S. cerevisiae deletion strains, locus YNR049C, strain mso1, active compounds read low 0.988 | S. cerevisiae deletion strains, locus YNR052C, strain pop2, active compounds read low 0.986 | S. cerevisiae deletion strains, locus YOL006C, strain TOP1, active compounds read low 1.1 | S. cerevisiae deletion strains, locus YOL012C, strain htz1 1.43 | S. cerevisiae deletion strains, locus YOL147C, strain pex11, active compounds read low 0.98 | S. cerevisiae deletion strains, locus YOR001W, strain rrp6, active compounds read low 0.971 | S. cerevisiae deletion strains, locus YOR061W, strain CKA2, active compounds read low 0.986 | S. cerevisiae deletion strains, locus YOR069W, strain VPS5, active compounds read low 0.982 | S. cerevisiae deletion strains, locus YOR070C, strain gyp1, active compounds read low 1 | S. cerevisiae deletion strains, locus YOR080W, strain dia2, active compounds read low 0.982 | S. cerevisiae deletion strains, locus YOR083W, strain WHI5, active compounds read low 0.976 | S. cerevisiae deletion strains, locus YOR106W, strain vam3, active compounds read low 0.974 | S. cerevisiae deletion strains, locus YOR136W, strain idh2, active compounds read low 0.992 | S. cerevisiae deletion strains, locus YOR144C, strain elg1, active compounds read low 0.996 | S. cerevisiae deletion strains, locus YOR184W, strain ser1, active compounds read low 0.983 | S. cerevisiae deletion strains, locus YOR231W, strain MKK1, active compounds read low 1.02 | S. cerevisiae deletion strains, locus YOR265W, strain rbl2, active compounds read low 0.998 | S. cerevisiae deletion strains, locus YOR270C, strain vph1, active compounds read low 0.996 | S. cerevisiae deletion strains, locus YOR290C, strain snf2, active compounds read low 1.01 | S. cerevisiae deletion strains, locus YOR316C, strain cot1, active compounds read low 1 | S. cerevisiae deletion strains, locus YPL051W, strain arl3, active compounds read low 0.992 | S. cerevisiae deletion strains, locus YPL078C, strain atp4, active compounds read low 0.955 | S. cerevisiae deletion strains, locus YPL106C, strain sse1, active compounds read low 0.994 | S. cerevisiae deletion strains, locus YPL240C, strain hsp82, active compounds read low 0.979 | S. cerevisiae deletion strains, locus YPL256C, strain CLN2, active compounds read low 1.04 | S. cerevisiae deletion strains, locus YPR119W, strain clb2, active compounds read low 0.99 | S. cerevisiae deletion strains, locus YPR141C, strain kar3, active compounds read low 0.974 | S. cerevisiae deletion strains, locus YPR163C, strain tif3, active compounds read low 0.977 | S. cerevisiae deletion strains, locus YPR167C, strain met16, active compounds read low 0.985 | S. cerevisiae deletion strains, strain wtn01, active compounds read low 0.991 | S. cerevisiae strains, strain wild type, active compounds read low 0.999
